From PubChem BioAssay
Shown are actives, neighbours in structure and some others; about 4.1% of the full set was active somewhere.
Anthrax LF inh2: blocks Bacillus anthracis lethal factor protease; inhibition, % at 10 µM; P15917; AID 588501; multiplex microsphere protease cleavage assay, LF; hit rate 0.12% among 360,000; note: plate controls were buffer without enzyme for full effect and enzyme alone for no effect
MazEF act: increases E. coli MazEF RNase cleavage of RNA | FAM/BHQ RNA-DNA oligo cleavage fluorescence, 5 h | hit rate 0.32% among 350,000 | activation, % at 20 µM | AID 504720 | P0AE70; in the data active = activation above about 50%
Target sequence (P0AE70 whole entry, looked up): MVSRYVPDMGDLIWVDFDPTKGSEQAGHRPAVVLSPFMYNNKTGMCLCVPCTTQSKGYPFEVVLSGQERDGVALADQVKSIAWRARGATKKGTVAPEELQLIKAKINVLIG
BoNT A protease: blocks Botulinum neurotoxin A light chain protease; hit rate 0.17% among 360,000; inhibition, % at 10 µM; multiplex microsphere protease substrate cleavage, flow cytometry; AID 588499; note: plate controls were buffer without enzyme for full effect and enzyme alone for no effect
Bead autofluor: counter-screen for toxin protease inhibitors: compound fluorescence | compound autofluorescence counterscreen, microsphere flow cytometry; stronger effect = higher value | fluorescence intensity (no concentration beside the values) | hit rate 3.1% among 360,000 | AID 624483; in the data active = fluorescence intensity above about 16000
BoNT-F LC inh: inhibitors of Botulinum neurotoxin F light chain protease. Multiplex microsphere protease cleavage assay, flow cytometry. inhibition, % at 10 µM. hit rate 0.22% among 360,000. AID 588497; in the data active = inhibition above about 35%, passing the limit was not always enough; note: plate controls were buffer without enzyme for full effect and enzyme alone for no effect
DUSP3 inh: blocks human VHR1 dual specificity phosphatase; recombinant VHR phosphatase, pNPP absorbance; inhibition, % at 13.3 µM; hit rate 0.52% among 290,000; AID 1654; in the data active = inhibition above about 50%
Target sequence (P51452 whole entry, looked up): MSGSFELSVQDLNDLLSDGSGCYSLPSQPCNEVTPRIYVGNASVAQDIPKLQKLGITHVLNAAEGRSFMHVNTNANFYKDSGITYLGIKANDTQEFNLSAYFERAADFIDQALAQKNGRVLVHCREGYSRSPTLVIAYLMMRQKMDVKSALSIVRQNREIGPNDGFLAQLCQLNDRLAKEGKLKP
The depositor's hits bear a star. Cut-off read from the data, not from the text of the source, unless noted: active = inhibition above about 30%; inconclusive = no clear call, values can overlap the other calls; inactive = below that.

How did COc1ccc(-c2nnc3ccc(SC)nn23)cc1 do in these assays?
Anthrax LF inh2: -4; MazEF act: 1; BoNT A protease: 10; Bead autofluor: 17068*; BoNT-F LC inh: 12; DUSP3 inh: 11

Results for CC1(C(=O)NS(=O)(=O)c2cccc(Cl)c2)CCN1C(=O)C1(c2ccccc2)CC1 (stereo not drawn) ?
Anthrax LF inh2: -8; BoNT A protease: 0; Bead autofluor: 3521; BoNT-F LC inh: 4

Results for Cc1ccccc1NC(=O)COC(=O)COc1ccc2ccc(=O)oc2c1 ?
Anthrax LF inh2: 2; MazEF act: -5; BoNT A protease: -1; Bead autofluor: 4513; BoNT-F LC inh: -1

Results for Cc1[nH]c(=O)c(C#N)c2c1COC(C)(C)C2 ?
Anthrax LF inh2: -6; MazEF act: -3; BoNT A protease: 0; Bead autofluor: 4176; BoNT-F LC inh: -11; DUSP3 inh: -10

What do the screens show for `CSc1ccc(/C=N/NC(=O)CN2CCN(Cc3ccc(Cl)cc3)CC2)cc1`?
Anthrax LF inh2: -2; MazEF act: 95*; BoNT A protease: -1; Bead autofluor: 2410; BoNT-F LC inh: -3; DUSP3 inh: 12

Results for COc1cccc(CCOC(=O)c2c(-c3ccsc3)oc3c2C(OC(C)=O)CCC3)c1 (stereo not drawn) ?
Anthrax LF inh2: -6; BoNT A protease: 0; Bead autofluor: 6144; BoNT-F LC inh: -1

Results for CCOC(=O)CN(C(=O)CSc1nnc(CNc2ccc(C)cc2C)o1)c1ccccc1 ?
Anthrax LF inh2: -15; MazEF act: -5; BoNT A protease: 1; Bead autofluor: 21560*; BoNT-F LC inh: 1; DUSP3 inh: 34

How did Cc1cc(C)nc(NS(=O)(=O)c2ccc(Br)s2)c1 do in these assays?
Anthrax LF inh2: 1; MazEF act: -6; BoNT A protease: 1; Bead autofluor: 5735; BoNT-F LC inh: -4; DUSP3 inh: -20

Results for CCOC(=O)c1cc(C)sc1N1C(=O)C2C3C=CC(C3)C2C1=O (stereo not drawn) ?
Anthrax LF inh2: 0; MazEF act: 6; BoNT A protease: -2; Bead autofluor: 24106*; BoNT-F LC inh: -4; DUSP3 inh: 4

What do the screens show for `CCOC(=O)N1N=C(c2ccc(OC)cc2)CC1(O)C(F)(F)F` (stereo not drawn)?
Anthrax LF inh2: -3; MazEF act: 8; BoNT A protease: 0; Bead autofluor: 2815; BoNT-F LC inh: -3; DUSP3 inh: -3

Results for Cc1ccc(S(=O)(=O)N2CCN(S(C)(=O)=O)C2)cc1 ?
Anthrax LF inh2: -1; MazEF act: -3; BoNT A protease: 0; Bead autofluor: 7383; BoNT-F LC inh: -15; DUSP3 inh: 24

What do the screens show for `C#CCNC(=O)C[C@@H]1C[C@@]2(C(=O)OC)CCCCC=C2N(Cc2cccc3ccccc23)C1=O`?
Anthrax LF inh2: 4; BoNT A protease: -1; Bead autofluor: 6198; BoNT-F LC inh: -1

What do the screens show for `O=c1nc(-c2ccccc2)c2cc(SC(F)F)ccc2[nH]1`?
Anthrax LF inh2: -2; MazEF act: 0; BoNT A protease: -9; Bead autofluor: 3989; BoNT-F LC inh: inconclusive; DUSP3 inh: 53*

Results for CCCCCn1c(CN2CCN(C)CC2)nc2c1c(=O)n(C)c(=O)n2C ?
Anthrax LF inh2: -4; MazEF act: 9; BoNT A protease: 0; Bead autofluor: 5551; BoNT-F LC inh: -7; DUSP3 inh: 5

What do the screens show for `COc1cccc(CN2C(=O)CCC2(C)C(=O)NC2CCCCC2)c1` (stereo not drawn)?
Anthrax LF inh2: -7; MazEF act: -11; BoNT A protease: 0; Bead autofluor: 4481; BoNT-F LC inh: -7; DUSP3 inh: 8

Results for COc1ccc(C(=O)NN2CCCCC2)cc1OC ?
Anthrax LF inh2: 2; MazEF act: 1; BoNT A protease: inconclusive; Bead autofluor: 22220*; BoNT-F LC inh: 2; DUSP3 inh: -2

What do the screens show for `Cc1nn(C)c(C)c1/C=C/C(=O)c1ccccc1`?
Anthrax LF inh2: -4; MazEF act: 0; BoNT A protease: -6; Bead autofluor: 24377*; BoNT-F LC inh: -8; DUSP3 inh: 23

What do the screens show for `CCCc1cc(=O)oc2c(C)c(OCC(=O)N3C[C@H]4C[C@@H](C3)c3cccc(=O)n3C4)ccc12`?
Anthrax LF inh2: -1; MazEF act: 10; BoNT A protease: 0; Bead autofluor: 4299; BoNT-F LC inh: -1; DUSP3 inh: 13

How did CCCS(=O)(=O)c1nnnn1-c1cccc(OC)c1 do in these assays?
Anthrax LF inh2: -1; MazEF act: -3; BoNT A protease: 1; Bead autofluor: 19154*; BoNT-F LC inh: 0; DUSP3 inh: -5
